Among all 1,100 compounds or so, about 1,000 (91%) were called active.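 Rule for the calls: active = inhibition above 3 SD of the buffer control wells (cut at about 41% in these data); inactive = the rest.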 So high a share suggests a set chosen from earlier hits. Not all results are given here.
assay: reduced carbachol calcium response, RGS4-induced M3R cells, confirmation, RGS4 activator project, cell-based, HEK293 M3R/RGS4 inducible, calcium flux, duplicate (AID 602282); conditions: carbachol calcium flux Fluo4, at 10 µM, active compounds read high;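 note: signal is the integrated peak-minus-minimum Fluo4 fluorescence over baseline ratio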

| Compound | inhibition |
| --- | --- |
| CC(C)Oc1cccc(C(=O)C2CCCN(C3CCOCC3)C2)c1 (configuration not stated) | 42.5% (active) |
| C=CC12CN(C)[C@@H]3C4CO[C@H](C[C@H]41)[C@]1(C(=O)Nc4ccccc41)[C@@H]32 (some centres not stated) | 84% (active) |

From PubChem BioAssay AID602282 (Johns Hopkins Ion Channel Center, 2012)
